# Test results from PubChem BioAssay (NCATS).
# Values without a mark were called inactive. Results filed as inconclusive are left out. Active and inactive are the calls of the source. Unless noted, calls follow the shape of the dose curve; as a rule, active = well fitted curve in either direction with a large enough effect (not every such curve was filed as active); inconclusive = small, poorly fitted or top-dose-only effect, or another doubt; inactive = flat fitted curve, though single readings scatter.
# Experiments:
# [1] = target: Lysosomal acid glucosylceramidase (Homo sapiens) (UniProt P04062); assay: Glucocerebrosidase-p2 (AID 348; in the data active = potency below about 10 µM; also: potency is read from the fitted curve at half-maximal effect); conditions: purified GBA, blue fluorogenic substrate, 40 min
# How it was run: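 Normal human glucocerebrosidase (0.2 nM) with blue fluorogenic substrate (80 uM final) in citrate/phosphate pH 5.9 with 10mM sodium taurocholate, 0.01% tween-20; 40 min RT, NaOH/glycine stop; fluorescence Ex 365/Em 440; AC50 from a titration from 0.6 nM upwards.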
# [2] = target: Cytochrome P450 1A2 (Homo sapiens) (UniProt P05177); assay: p450-cyp1a2 (AID 410; calls by dose curve; also: potency is read from the fitted curve at half-maximal effect;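 as to activity change, negative = inhibition: -100% = full effect of reference inhibitor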); conditions: recombinant CYP1A2, luciferin-ME demethylation, luminescence; series mostly up to 11.4 µM
# How it was run: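 Read-out is luminescence from luciferin produced by CYP1A2 demethylation of Luciferin-ME (100uM, at Km). Detection reagent stopped the 60 min NADPH-dependent reaction; signals were normalized to 57 uM furafylline.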
# [3] = NFAT Signaling Pathway (AID 444); conditions: Jurkat NFAT-bla M1, carbachol, beta-lactamase ratio, 5 h; at 7.69 µM (top of the series) unless noted;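 also: carbachol stimulus at about its EC50 of 1 µM final; % is scaled to controls: 0 for no effect and ±100 for the full control effect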
# How it was run: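 Jurkat cells with NFAT-driven β-lactamase reporter and co-expressed M1 receptor, stimulated with carbachol (final 1 uM, ~EC50), compound titration, 5 h at 37 °C. CCF4 loaded 1 h at RT; 460/530 nm ratio gave %activity and AC50.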
# [4] = Stat Signaling Pathway (AID 446); conditions: ME-180 SIE beta-lactamase reporter, IL-6 stimulated, 5 h; at 7.69 µM (top of the series) unless noted;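 also: ME-180 cervical cancer cells given 40 pM IL-6 alongside compound; SIE-controlled beta-lactamase reporter measured as 460/530 nm FRET emission ratio; % is scaled to controls: 0 for no effect and ±100 for the full control effect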
# How it was run: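 Normalization used AC90 stimulation (300 pM IL-6) and AC90 inhibition (125 nM pan-JAK inhibitor at 40 pM IL-6). The underlying signal is SIE-driven beta-lactamase in ME-180 cells after 5 h IL-6 exposure with compound.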
# [5] = target: Glucocorticoid receptor (Homo sapiens) (UniProt P04150); assay: GR-GFP Redistribution (AID 450;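 active = compounds whose dose series gives a full or clear partial fitted curve of increased nuclear translocation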; also: potency is read from the fitted curve at half-maximal effect); conditions: U2OS GR-GFP nuclear translocation, laser cytometry, 2 h
# [6] = target: Glucocorticoid receptor (Homo sapiens) (UniProt P04150); assay: GR-EFC Redistribution (AID 451; calls by dose curve; also: potency is read from the fitted curve at half-maximal effect); conditions: CHO-K1 GR-EFC translocation, beta-gal luminescence, 2 h
# How it was run: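 CHO-K1 cells expressing nuclear EA and GR-ED fragments of b-gal; compounds titrated up to 46 uM final, 2 h at 37 C. GR nuclear translocation read as complemented b-gal luminescence after 1 h RT detection.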
# [7] = target: Mitogen-activated protein kinase 10 (Mus musculus) (UniProt Q61831); assay: JNK3 AlphaScreen Assay (AID 530); conditions: JNK3 lysate, c-Jun phosphorylation; series mostly up to 11.4 µM;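 also: kinase came from lysate of stimulated human HepG2 cells; signal reports phosphorylation of biotinylated GST-cJun 1-79 at Ser73 with 10 µM ATP; % is scaled to controls: 0 for no effect and ±100 for the full control effect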
# How it was run: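 HepG2 lysate (IL-1b/TNFa pre-activated) + biotin-GST-cJun 1-79 + anti-pSer73 cJun; cpd titration, 15 min RT; ATP 10 uM start; Tris pH 7.6, MgCl2, DTT, vanadate; beads in EDTA buffer; AlphaScreen.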
# [8] = target: Cytochrome P450 3A4 (Homo sapiens) (UniProt P08684); assay: qHTS Assay for Activators of Cytochrome P450 3A4 (AID 885; active = well fitted curve in the direction sought with a large enough effect; an effect the other way counts as inactive or inconclusive; also: nearly all actives have a fitted effect of over 65% in size); conditions: recombinant CYP3A4, Luciferin-PPXE luminescence, 60 min; series mostly up to 11.4 µM
# How it was run: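 Human CYP3A4 dealkylates Luciferin-PPXE to luciferin, which luciferase detection converts to light. Substrate was at its KM (25uM), buffer 200mM KPO4, reaction 60 min at RT.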
# [9] = target: 3',5'-cyclic-AMP phosphodiesterase 4B (Homo sapiens) (UniProt Q07343); assay: qHTS Assay for Inhibitors of PDE-IV (AID 607; active = well fitted activation curve with a large enough effect in the main read-out, with a control signal flat, not every such curve was filed as active; also: % of control where 0% means no effect); conditions: HEK293 ACTOne CNG channel cells, membrane potential fluorescence; series mostly up to 22.9 µM
# How it was run: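 HEK293 ACTOne cells with CNG channel (1000/well), endogenous PDE4; membrane potential dye, compounds up to 22.9 uM final. Fluorescence Ex 535/Em 590; RO 20-1724 (100 uM final) as reference.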
# [10] = target: Cytochrome P450 2D6 (Homo sapiens) (UniProt P10635); assay: qHTS Assay for Inhibitors and Substrates of Cytochrome P450 2D6 (AID 891; active = well fitted curve in the direction sought with a large enough effect; an effect the other way counts as inactive or inconclusive; also: potency is read from the fitted curve at half-maximal effect; nearly all actives have a fitted effect of over 60% in size); conditions: recombinant CYP2D6, luciferin-ME EGE luminescence; series mostly up to 11.4 µM
# How it was run: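 Luminescent read-out of luciferin formed by 5 nM human CYP2D6 demethylating 30 uM Luciferin-ME EGE (Km level) over 60 min at room temperature after NADPH regeneration addition. Data normalized to full inhibition by 1.43 uM quinidine.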
# [11] = target: Cytochrome P450 3A4 (Homo sapiens) (UniProt P08684); assay: qHTS Assay for Inhibitors and Substrates of Cytochrome P450 3A4 (AID 884; active = well fitted curve in the direction sought with a large enough effect; an effect the other way counts as inactive or inconclusive; also: potency is read from the fitted curve at half-maximal effect; nearly all actives have a fitted effect of over 50% in size); conditions: recombinant CYP3A4, Luciferin-PPXE luminescence; series mostly up to 57.1 µM
# How it was run: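 Luminescent readout of luciferin produced by CYP3A4 (20 nM) dealkylation of Luciferin-PPXE, 25 uM (its KM). NADPH-driven reaction ran 60 min at RT after 10 min compound preincubation; data scaled to 57 uM ketoconazole as 100% inhibition.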
# [12] = target: Cytochrome P450 2C19 (Homo sapiens) (UniProt P33261); assay: qHTS Assay for Inhibitors and Substrates of Cytochrome P450 2C19 (AID 899; active = well fitted curve in the direction sought with a large enough effect; an effect the other way counts as inactive or inconclusive; also: nearly all actives have a fitted effect of over 60% in size; also: potency is read from the fitted curve at half-maximal effect; as to activity, negative = inhibition: % is scaled to controls: 0 for no effect and ±100 for the full control effect); conditions: recombinant CYP2C19, luciferin-H EGE luminescence; series mostly up to 11.4 µM
# How it was run: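 5 nM human CYP2C19 with 10uM Luciferin-H EGE (at KM) in 50mM KPO4, compound preincubated 10 min at 37C, then NADPH regeneration for 60 min at 37C. Luciferin read by luminescence after detection reagent; normalized to 57uM ketoconazole as full inhibition.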
# [13] = qHTS Assay for Identification of Small Molecule Agonists for Hypoxia Response Element Signaling Pathway (AID 914; active = well fitted activation curve with a large enough effect in the signal ratio, with a control signal flat, not every such curve was filed as active; the % refers to the signal ratio; also: % of control where 0% means no effect); conditions: ME-180 (cervical carcinoma) HRE-bla reporter, beta-lactamase ratio, CoCl2, 17 h; activation: stronger effect = higher value
# How it was run: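 Read-out: CCF4 FRET ratio of 460nm to 530nm emission (excitation 405nm) after 2.5 hours at room temperature, taken from HRE-bla ME-180 cells that had been exposed to compound and EC50 CoCl2 for 17 hours.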
# Sequence of Lysosomal acid glucosylceramidase (Homo sapiens) (P04062 whole entry, looked up): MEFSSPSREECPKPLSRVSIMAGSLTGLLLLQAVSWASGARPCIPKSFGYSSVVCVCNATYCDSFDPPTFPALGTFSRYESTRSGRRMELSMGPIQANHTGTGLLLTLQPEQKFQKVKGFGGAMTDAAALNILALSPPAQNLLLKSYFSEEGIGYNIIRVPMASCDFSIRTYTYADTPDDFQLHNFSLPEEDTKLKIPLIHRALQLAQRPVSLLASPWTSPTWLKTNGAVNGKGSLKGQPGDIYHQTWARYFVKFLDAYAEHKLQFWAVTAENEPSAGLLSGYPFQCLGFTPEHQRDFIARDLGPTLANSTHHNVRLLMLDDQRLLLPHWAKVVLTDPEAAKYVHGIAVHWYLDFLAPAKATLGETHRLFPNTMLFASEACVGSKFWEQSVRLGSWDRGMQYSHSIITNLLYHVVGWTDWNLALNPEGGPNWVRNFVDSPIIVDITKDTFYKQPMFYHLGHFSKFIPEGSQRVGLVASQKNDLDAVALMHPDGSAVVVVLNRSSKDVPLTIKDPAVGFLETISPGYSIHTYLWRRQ
# Sequence of Cytochrome P450 3A4 (Homo sapiens) (P08684 whole entry, looked up): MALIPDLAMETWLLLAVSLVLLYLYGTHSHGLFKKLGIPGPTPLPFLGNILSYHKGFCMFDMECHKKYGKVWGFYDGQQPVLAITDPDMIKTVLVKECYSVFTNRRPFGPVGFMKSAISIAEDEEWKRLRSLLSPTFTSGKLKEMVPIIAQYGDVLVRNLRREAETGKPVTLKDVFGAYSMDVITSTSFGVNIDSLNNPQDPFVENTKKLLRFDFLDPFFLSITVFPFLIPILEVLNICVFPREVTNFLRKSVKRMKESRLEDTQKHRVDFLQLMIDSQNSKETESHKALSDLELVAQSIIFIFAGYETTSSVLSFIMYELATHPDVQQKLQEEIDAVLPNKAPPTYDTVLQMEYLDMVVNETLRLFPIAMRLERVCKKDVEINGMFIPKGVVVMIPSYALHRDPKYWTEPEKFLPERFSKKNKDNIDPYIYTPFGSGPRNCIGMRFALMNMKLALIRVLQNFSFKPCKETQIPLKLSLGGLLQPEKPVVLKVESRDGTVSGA
# Sequence of Cytochrome P450 2C19 (Homo sapiens) (P33261 whole entry, looked up): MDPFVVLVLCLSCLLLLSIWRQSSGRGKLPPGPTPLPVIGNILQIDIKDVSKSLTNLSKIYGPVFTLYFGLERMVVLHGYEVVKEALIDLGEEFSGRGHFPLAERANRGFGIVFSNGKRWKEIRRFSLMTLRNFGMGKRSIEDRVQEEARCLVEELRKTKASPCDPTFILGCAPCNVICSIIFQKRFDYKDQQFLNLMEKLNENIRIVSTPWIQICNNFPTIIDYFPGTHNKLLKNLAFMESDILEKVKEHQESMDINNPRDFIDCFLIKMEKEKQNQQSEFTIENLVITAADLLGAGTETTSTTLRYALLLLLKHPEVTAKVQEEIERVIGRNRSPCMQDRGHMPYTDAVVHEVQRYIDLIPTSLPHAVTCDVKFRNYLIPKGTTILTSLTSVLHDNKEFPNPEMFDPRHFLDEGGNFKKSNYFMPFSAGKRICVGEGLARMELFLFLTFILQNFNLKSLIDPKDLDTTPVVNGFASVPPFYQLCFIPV
# Sequence of 3',5'-cyclic-AMP phosphodiesterase 4B (Homo sapiens) (Q07343 whole entry, looked up): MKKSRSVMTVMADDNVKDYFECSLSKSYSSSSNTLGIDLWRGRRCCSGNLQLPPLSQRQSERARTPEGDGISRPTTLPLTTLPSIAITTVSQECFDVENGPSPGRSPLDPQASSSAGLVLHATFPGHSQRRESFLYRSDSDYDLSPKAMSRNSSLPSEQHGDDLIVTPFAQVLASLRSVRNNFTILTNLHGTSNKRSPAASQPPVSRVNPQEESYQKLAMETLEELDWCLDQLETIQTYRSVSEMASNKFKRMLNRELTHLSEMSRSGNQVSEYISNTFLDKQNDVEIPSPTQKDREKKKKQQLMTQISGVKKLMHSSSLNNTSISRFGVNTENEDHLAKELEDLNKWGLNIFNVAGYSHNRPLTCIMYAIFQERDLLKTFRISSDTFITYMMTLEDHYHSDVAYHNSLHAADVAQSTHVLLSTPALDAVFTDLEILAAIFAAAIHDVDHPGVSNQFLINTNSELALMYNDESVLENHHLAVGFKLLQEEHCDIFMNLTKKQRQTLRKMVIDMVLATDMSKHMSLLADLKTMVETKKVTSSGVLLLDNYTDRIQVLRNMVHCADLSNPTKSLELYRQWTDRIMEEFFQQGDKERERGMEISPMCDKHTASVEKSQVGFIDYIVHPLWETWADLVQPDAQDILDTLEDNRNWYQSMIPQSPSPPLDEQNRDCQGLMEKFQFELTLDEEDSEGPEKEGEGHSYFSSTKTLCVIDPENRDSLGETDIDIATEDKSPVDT
# Sequence of Glucocorticoid receptor (Homo sapiens) (P04150 whole entry, looked up, the tested form may be a part): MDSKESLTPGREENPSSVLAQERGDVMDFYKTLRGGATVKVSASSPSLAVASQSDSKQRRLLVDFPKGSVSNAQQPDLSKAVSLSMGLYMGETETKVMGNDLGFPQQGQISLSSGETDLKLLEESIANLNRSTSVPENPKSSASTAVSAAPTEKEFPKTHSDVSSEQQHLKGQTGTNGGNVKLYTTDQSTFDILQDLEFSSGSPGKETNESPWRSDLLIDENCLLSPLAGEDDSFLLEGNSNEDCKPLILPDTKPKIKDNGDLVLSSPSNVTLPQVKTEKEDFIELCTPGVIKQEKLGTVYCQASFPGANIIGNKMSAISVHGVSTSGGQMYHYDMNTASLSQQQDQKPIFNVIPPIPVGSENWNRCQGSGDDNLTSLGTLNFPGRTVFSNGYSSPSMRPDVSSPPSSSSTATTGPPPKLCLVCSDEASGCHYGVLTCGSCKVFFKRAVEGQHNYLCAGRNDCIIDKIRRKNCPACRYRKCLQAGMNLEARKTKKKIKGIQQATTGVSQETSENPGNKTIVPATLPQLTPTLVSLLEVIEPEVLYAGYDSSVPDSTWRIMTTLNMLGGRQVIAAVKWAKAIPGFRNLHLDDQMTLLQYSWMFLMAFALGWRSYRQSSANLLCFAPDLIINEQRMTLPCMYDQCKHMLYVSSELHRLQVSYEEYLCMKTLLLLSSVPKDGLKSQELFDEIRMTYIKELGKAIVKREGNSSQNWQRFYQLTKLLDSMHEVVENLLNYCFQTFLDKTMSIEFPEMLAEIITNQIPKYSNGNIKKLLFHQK
# Sequence of Cytochrome P450 2D6 (Homo sapiens) (P10635 whole entry, looked up): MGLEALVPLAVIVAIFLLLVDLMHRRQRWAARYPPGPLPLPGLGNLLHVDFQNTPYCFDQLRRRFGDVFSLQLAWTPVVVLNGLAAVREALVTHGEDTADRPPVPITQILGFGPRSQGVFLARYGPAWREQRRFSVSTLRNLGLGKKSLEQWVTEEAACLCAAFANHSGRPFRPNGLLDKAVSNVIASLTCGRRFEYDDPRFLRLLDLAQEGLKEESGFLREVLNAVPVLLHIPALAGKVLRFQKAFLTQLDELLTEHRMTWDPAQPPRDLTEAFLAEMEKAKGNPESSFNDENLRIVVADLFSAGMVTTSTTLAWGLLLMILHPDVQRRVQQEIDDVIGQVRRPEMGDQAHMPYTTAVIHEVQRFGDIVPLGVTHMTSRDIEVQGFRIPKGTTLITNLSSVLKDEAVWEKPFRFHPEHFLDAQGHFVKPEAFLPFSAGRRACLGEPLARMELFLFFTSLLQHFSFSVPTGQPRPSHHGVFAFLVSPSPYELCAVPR
# Sequence of Cytochrome P450 1A2 (Homo sapiens) (P05177 whole entry, looked up): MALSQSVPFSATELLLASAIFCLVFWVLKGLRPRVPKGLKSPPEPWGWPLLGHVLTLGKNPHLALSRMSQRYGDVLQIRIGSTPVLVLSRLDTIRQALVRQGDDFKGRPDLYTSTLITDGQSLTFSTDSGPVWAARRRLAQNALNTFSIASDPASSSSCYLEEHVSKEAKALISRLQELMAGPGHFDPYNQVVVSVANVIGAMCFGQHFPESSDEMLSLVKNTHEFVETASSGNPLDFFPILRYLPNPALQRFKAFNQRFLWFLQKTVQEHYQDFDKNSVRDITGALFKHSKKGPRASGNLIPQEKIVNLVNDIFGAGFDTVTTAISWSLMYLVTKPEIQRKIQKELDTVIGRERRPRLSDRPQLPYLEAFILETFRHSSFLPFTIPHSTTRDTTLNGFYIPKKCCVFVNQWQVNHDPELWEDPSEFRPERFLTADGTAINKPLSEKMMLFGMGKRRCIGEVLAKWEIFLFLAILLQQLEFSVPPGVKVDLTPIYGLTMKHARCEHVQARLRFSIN
SMILES,Potency [1],Potency [2],"activity change, negative = inhibition [3]","activity, negative = inhibition [4] [%]",Potency [5] [µM],Potency [6] [µM],Potency [7],Potency [8],"activity change, negative = inhibition [2]",Potency [9],Potency [10],Potency [11],Potency [12],activation [13] [%]
COc1ccc(Oc2ncc3nc(CCc4ccccc4)c(=O)n(C4CC4)c3n2)cc1,> 11.4 µM,12.6 µM (active),5.02%,-0.549,> 9.22,> 46,inactive,inactive,,,,,,
O=C(c1ccncc1)N1CCC2(CCCN(c3cccc(-c4ccccc4)c3)C2)CC1,> 11.4 µM,12.6 µM (active),-6.09%,-7.37,,> 46,inactive,,,,,,,
Cc1ccc(N=Nc2c(O)c3ccccc3[nH]c2=O)c(S(=O)(=O)N(C)C)c1,> 11.4 µM,,2.83%,3.87,> 46,> 9.22,inactive,,-14.6% [at 2.29 µM],inactive,,,,
CN(C)CCCn1c2c3ccccc3ccc2c2oc(=O)c3ccccc3c21,> 11.4 µM,0.316 µM (active),-13.6%,,> 46,> 9.22,inactive,,,inactive,1.26 µM (active),,,
COc1ccc2c(c1)N(CC[C@H]1CCCCN1C)c1ccccc1S2,> 11.4 µM,1.26 µM (active),-80.4% (active),-6.74,> 46,> 9.22,inactive,,,inactive,0.0501 µM (active),,,
C[N+](C)([O-])CCC=C1c2ccccc2CCc2ccccc21,> 11.4 µM,0.794 µM (active),,10.1,> 46,> 9.22,inactive,inactive,,inactive,,1.26 µM (active),0.398 µM (active),
CC(=O)Nc1ccc(Cc2ccc3[nH]c(=O)cc(C)c3c2)cc1,> 11.4 µM,inactive,,-9.78,> 46,> 9.22,inactive,,,inactive,,,,
Cc1c(S(=O)(=O)O)ccc(N=Nc2c(O)c(C(=O)O)cc3ccccc23)c1Cl,> 11.4 µM,5.01 µM (active),-10.7%,-10.2,> 46,> 9.22,inactive,,,inactive,,,,-17.8
C[C@@]12CC[C@@H]3[C@@H](CC[C@H]4C[C@@H](O)CC[C@]43C)[C@H]1CC[C@@H]2c1cc(C(F)(F)F)n[nH]1,> 11.4 µM,3.98 µM (active),,16.7,> 46,> 9.22,inactive,,,inactive,,,,
COc1cccc(Nc2ncc3ncc(=O)n(C4CC4)c3n2)c1,> 11.4 µM,0.631 µM (active),-22.2%,-24.1,> 9.22,> 46,inactive,inactive,,inactive,,,,
COCCn1c(=O)c(CCc2ccccc2)nc2cnc(Oc3cccc(Cl)c3)nc21,> 11.4 µM,3.98 µM (active),-14.7%,-17.3,> 9.22,> 46,,inactive,,,,0.794 µM (active),,
O=C1C(Cl)=C(Sc2nnc3c4ccccc4c4ccccc4c3n2)C(=O)c2ccccc21,> 11.4 µM,0.398 µM (active),,-24.6,> 46,> 9.22,inactive,inactive,,inactive,,,1.58 µM (active),
CC(CC(=O)O)(CC(=O)O)c1ccccc1,> 11.4 µM,inactive,4.46%,7.69,> 46,> 9.22,inactive,,,inactive,,,inactive,
C[C@@H]1CCCN(C[C@@H](O)CN2CCCc3ccccc32)C1,> 11.4 µM,inactive,-7.43%,11.4,> 46,> 9.22,inactive,,,inactive,1.58 µM (active),,,
CN(C)CCCN1c2ccc(O)cc2Sc2ccc(Cl)cc21,9.49 µM (active),0.631 µM (active),,18.9,> 46,> 9.22,inactive,,,inactive,0.126 µM (active),,,
C=C(C)COc1ccc2c(c1)CCC1C2CC[C@]2(C)C(=O)/C(=N/O)CC12 (stereo partly specified),> 11.4 µM,inactive,,9.84,> 46,> 9.22,inactive,,,inactive,,,,
